The campaign covered roughly 65,000 compounds. About 2,100 (3.2%) showed an effect of 50% or more. The median lay at about -52%. This excerpt belongs to a sample that is enriched for strong results.
Each molecule was assayed on Plasmodium falciparum (assay: Screen against P. falciparum Asexual Blood Stage (ABS), at 5uM). Conditions: tested at 5 uM.
Format: functional, Dd2

SMILES | INHIBITION
O=C([C@H]1C[C@H]2OCC[C@H]2N(Cc2cccnc2)C1)N1CCCCO1 | -141%
NC(=O)c1cnn2c1NCC(CNCC1(c3ccccc3)CCC1)C2 (stereo not given) | 22.7%
CC(C)=CCN1CCC2(CC1)CC(=O)N(Cc1cc(F)cc(F)c1)C2 | 75%
COc1cccc(CNC(C)Cn2cccn2)c1OC (stereo not given) | -22.3%
CNc1cc(C)nc(N2Cc3cnn(Cc4ccc(F)cc4)c3C2)n1 | 91.9%
CC(C)c1ocnc1C(=O)N1CCC2(CC1)OCCO2 | -39.3%
Cc1cccc(CN2CCO[C@H]3[C@H](Oc4ccccn4)CC[C@@H]32)n1 | -7.66%
O=C(N1CCOCC1)[C@@]12CCO[C@@H]1CCN(Cc1ccncc1)C2 | -39.7%
CN(C)[C@@H]1CCN(C(=O)Cc2cccs2)[C@H]1Cc1ccncc1 | -51.7%
O=C(c1ccno1)N1CC[C@@H]2CN(C3CCOCC3)CCO[C@@H]2C1 | -25%
COc1ccc(CN2C[C@H]3C[C@H](CN(C)C)O[C@H]3C2)cc1 | 79.6%
CCOC[C@@H]1CCC[C@@]12CN(Cc1cccnc1)CCO2 | -129%
Cc1cccc(CN2C[C@@H]3COC[C@]3(COCC(=O)N(C)C)C2)n1 | -104%
CC(O)CN1CCN(C(=O)Cc2ccccc2Cl)CC1 (stereo not given) | -179%
Cc1noc(C)c1CN1CC[C@H]2OCC[C@@]2(C(=O)N2CCCC2)C1 | -28.8%
NC(=O)CN1CCCN(C(=O)Cc2cccc(C(F)(F)F)c2)CC1 | -122%
Cc1noc(C)c1CN1CCO[C@H]2CN(CC3CC3)C[C@H]21 | 26.3%
NC(=O)CN1CCCN(C(=O)COc2cccc(F)c2)CC1 | -58.7%
CC(=O)N1CC2(CCNCC2)c2cc(Cl)ccc21 | 3.4%
c1cc(CN2CCSC3(CCCCC3)C2)no1 | -170%
c1cnc2c(c1)CN(C1CCOC1)CCN2CC1CC1 (stereo not given) | -73.8%
COc1cccc(OCC(=O)N2CCCSCC2CN2CCOCC2)c1 (stereo not given) | -105%
COCC(=O)NC[C@H]1C[C@@H]2CCN1C[C@@H]2c1cc(-c2cccs2)nn1C | -43.2%
COc1ccc(CC(=O)N2CCN(Cc3ccco3)C[C@@H]2C)cc1OC | -135%
CO[C@H]1CN(C(C)C)C[C@@H]1NC(=O)Nc1ccc(C(F)(F)F)cc1 | 71.5%

SMILES | INHIBITION
Cc1n[nH]cc1C(=O)NCc1cccnc1N1CCc2ccccc2C1 | 75.3%
O=C(c1ccc(Cl)cc1-n1cnnn1)N1CCC2(CC1)OCCO2 | -52.7%
CC1CN(C)CCN1C(=O)Cc1cc(Cl)c2c(c1)OCCO2 (stereo not given) | -23.7%
Cc1ccsc1CN(CCCN(C)C)Cc1ccccn1 | 77.9%
Cc1cc(CN2CC[C@H]3C[C@@H](C)O[C@@H]3C2)no1 | -71.2%
Cc1noc(C)c1CN1C[C@H](OCC2CC2)[C@H]2COC[C@H]21 | -54.7%
N[C@H]1CN(CCCOc2ccccc2)C[C@@H]1C1CC1 | 86.8%
CC(NCCc1nccn1Cc1ccccc1)c1cccs1 (stereo not given) | 86.8%
COc1ccc(NC(=O)Nc2cnc(N3CCN(C)CC3)nc2)cc1Cl | 87.9%
Cc1cnc(N2CCCC3(CCCN(C)C3)C2)nc1 (stereo not given) | -9.73%
O=C(Cc1ccccn1)N1CCN2C[C@H](OCCN3CCCC3)C[C@H]2C1 | 2.21%
Cc1ccc(C)c(OCCNC(=O)[C@@H]2CCCCN2)c1 | 79.4%
Cc1nnc(N2CCCC3(CN(Cc4ccncc4)CCO3)C2)o1 (stereo not given) | -78.8%
O=C(NC1CC1)C1CCN(c2cccc(C(F)(F)F)n2)CC1 | 79.4%
Cc1nc(CN2CCCC2c2noc(C3CC3)n2)nc2ccccc12 (stereo not given) | 78.7%
CC(C)[C@@H]1CN(C(=O)C2(c3ccccc3)CCN(C)CC2)C[C@H]1C(=O)O | -65.7%
CC[C@H]1CN2CC[C@H]1C[C@@H]2CNC(=O)Nc1cccc(C#N)c1 | -82.6%
CCOC[C@H]1CC[C@H]2[C@H](CCN2Cc2c(C)noc2C)O1 | -13.8%
c1ccc(CN2CCCC3(CCN(CC4CCCO4)CC3)C2)nc1 (stereo not given) | 15.1%
Cc1cc(C)nc(-n2nc(C)c3c2NC(=O)CSC3c2cnn(C)c2)n1 (stereo not given) | -48.5%
CCOCCN1CCO[C@H]2[C@H](OCc3ccccn3)CC[C@@H]21 | -65.4%
Cc1ccccc1CC1(CO)CCCN(c2ncncc2C(C)C)C1 (stereo not given) | 85%
CNC(=O)c1ccc2c(c1)C1(CCN(CCOC)CC1)C(=O)N2 | -12.8%
Cn1cc(CN2CC[C@]3(C[C@H](OCc4ccccn4)CO3)C2)cn1 | -37.1%
Cn1ccnc1CN1CCN2C[C@H](OCc3cccnc3)C[C@H]2C1 | -52.6%
